This is a sample that favours compounds with a hit; in the whole collection about 1.4% have one here.
Giardia FBPA inh-1: Giardia lamblia aldolase inhibition. A8B2U2. purified Giardia FBPA. hit rate 0.71% among 290,000. Potency, µM (series often up to 59.6 µM), for the others: at the highest dose activity, negative = inhibition, usual class: inhibitors; further: on the % scale 0 is the no-effect control and ±100 the full control effect; nearly all actives have a fitted effect of over 55% in size
Target sequence (A8B2U2 whole entry, looked up): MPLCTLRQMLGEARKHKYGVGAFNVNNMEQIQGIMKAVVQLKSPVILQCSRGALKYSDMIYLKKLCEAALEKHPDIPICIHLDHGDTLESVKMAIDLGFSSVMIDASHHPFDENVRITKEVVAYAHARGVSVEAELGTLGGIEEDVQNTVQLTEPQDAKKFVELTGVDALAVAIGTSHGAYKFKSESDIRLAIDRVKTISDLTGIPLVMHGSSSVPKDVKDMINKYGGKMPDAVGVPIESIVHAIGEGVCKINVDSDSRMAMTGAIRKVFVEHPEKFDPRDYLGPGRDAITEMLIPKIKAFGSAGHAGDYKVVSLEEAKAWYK
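Giardia FBPA (40 nM reagent) was preincubated 10 min at RT with compound (up to 57.5 uM final), then substrate plus GAPDH/TPI/NAD/arsenate coupling system with diaphorase/resazurin was added; resorufin fluorescence (525/598 nm) was read after 20 min.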
AmpC no deterg: inhibitors of E. coli AmpC beta-lactamase without detergent; hit rate 0.52% among 330,000; Potency, µM (series often up to 57.1 µM), for inactives: top-dose activity change, negative = inhibition, usual class: inhibitors; P00811; AID 485341; AmpC nitrocefin hydrolysis, absorbance 480 nm, 0.0001% Triton;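 further: plate controls were no compound for no effect and no enzyme for full effect; nearly all actives have a fitted effect of over 20% in size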
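20 mM phosphate pH 7.0 + 0.01% (detergent screen) or 0.0001% Triton X-100; 5.3 nM AmpC reagent; cpd preinc 15 min RT; nitrocefin (800 uM stock) to start; A480 q20 s × 4 min; Activity was normalised to no-enzyme and no-compound control wells.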
AmpC inh detg: inhibitors of E. coli AmpC beta-lactamase with detergent. P00811. AmpC hydrolysis of nitrocefin, absorbance 480 nm, 0.01% Triton. Potency, µM (titrated, usually from 114 µM), inactives show top-dose activity change, negative = inhibition, most hits filed as inhibitors. hit rate 0.041% among 370,000. AID 485294;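 further: 0% = no-compound wells and -100% = no-enzyme wells; nearly all actives have a fitted effect of over 25% in size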
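20 mM phosphate pH 7.0 + 0.01% (detergent screen) or 0.0001% Triton X-100; 5.3 nM AmpC reagent; cpd preinc 15 min RT; nitrocefin (800 uM stock) to start; A480 q20 s × 4 min; Activity was normalised to no-enzyme and no-compound control wells.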
SARS PLpro yeast: inhibitors of SARS-CoV papain-like protease in yeast; hit rate 0.19% among 330,000; Potency, µM (doses to about 32.9 µM), without a hit: top-dose activity, positive = growth rescue, most hits filed as activators; S. cerevisiae expressing SARS-CoV PLpro, growth rescue; calls by dose curve; further: 0% is about no effect; nearly all actives have a fitted effect of over 55% in size
NS1 inh: blocks influenza NS1 protein function; Potency, µM (series often up to 46.1 µM), inactives show at the top dose activity, positive = more growth; hit rate 0.4% among 270,000; calls by dose curve; further: actives are rising curves; nearly all actives have a fitted effect of over 50% in size
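In this qHTS, NS1 from influenza A is expressed in budding yeast, where it slows growth. Cells are switched from glucose to 2% galactose medium (pH 6.0, -URA), treated with compound, and growth recovery is read at OD600.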
Giardia growth: blocks growth of Giardia lamblia trophozoites. shares compounds with Giardia FBPA inh-1. Giardia lamblia trophozoite growth inhibition. Potency, µM (titrated, usually from 57.5 µM), for inactives: at the highest dose activity change, negative = inhibition, hits mostly inhibitors. hit rate 5% among 1,500;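 further: trophozoites exposed to compound for 48 h at 37 °C; on the % scale 0 is the no-effect control and ±100 the full control effect; nearly all actives have a fitted effect of over 70% in size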
Mammalian tox: counter-screen for Giardia aldolase inhibitors: mammalian cell toxicity; shares compounds with Giardia FBPA inh-1; mammalian cell viability counter-screen, qHTS; Potency, µM (highest dose often 57.5 µM), for inactives: at the top dose viability change, negative = toxicity, most hits filed as inhibitors; hit rate 4% among 1,500; AID 2786;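 further: Chinese hamster ovary cells used as mammalian cytotoxicity surrogate; viability measured as cellular ATP by luminescence; compound exposure lasted 48 h before reading; on the % scale 0 is the no-effect control and ±100 the full control effect; nearly all actives have a fitted effect of over 60% in size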
Giardia FBPA inh-2: confirmation of Giardia fructose-bisphosphate aldolase inhibitors; shares compounds with Giardia FBPA inh-1; purified Giardia aldolase enzyme activity, qHTS; Potency, µM (highest dose often 57.5 µM), for inactives: top-dose activity change, negative = inhibition, hits mostly inhibitors; hit rate 5% among 1,500; AID 2787; further: on the % scale 0 is the no-effect control and ±100 the full control effect; nearly all actives have a fitted effect of over 45% in size
Rabbit aldolase: selectivity test for Giardia aldolase inhibitors: rabbit aldolase; shares compounds with Giardia FBPA inh-1; Rabbit muscle FBPA enzyme inhibition, selectivity counter-screen; Potency, µM (top dose mostly 57.5 µM), for the others: top-dose activity, negative = inhibition, usual class: inhibitors; hit rate 4% among 1,500; further: on the % scale 0 is the no-effect control and ±100 the full control effect; nearly all actives have a fitted effect of over 60% in size
Target sequence (P00883 whole entry, looked up): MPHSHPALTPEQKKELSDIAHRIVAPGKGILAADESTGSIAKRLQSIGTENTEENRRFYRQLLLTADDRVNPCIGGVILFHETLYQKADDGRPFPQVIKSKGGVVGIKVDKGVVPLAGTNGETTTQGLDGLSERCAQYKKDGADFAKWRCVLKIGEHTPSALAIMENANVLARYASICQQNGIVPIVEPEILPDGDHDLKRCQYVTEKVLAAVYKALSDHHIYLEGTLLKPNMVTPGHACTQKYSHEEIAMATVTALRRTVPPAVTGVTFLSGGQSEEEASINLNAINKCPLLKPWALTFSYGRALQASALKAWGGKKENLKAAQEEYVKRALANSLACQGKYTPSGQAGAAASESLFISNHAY
GAPDH counter: counter-screen for Giardia aldolase inhibitors: GAPDH coupling enzyme | shares compounds with Giardia FBPA inh-1 | GAPDH coupling enzyme counterscreen, biochemical, qHTS | Potency, µM (top dose mostly 57.5 µM), inactives show at the highest dose activity change, negative = inhibition, most hits filed as inhibitors | hit rate 6% among 1,500 | AID 2795; further: on the % scale 0 is the no-effect control and ±100 the full control effect; nearly all actives have a fitted effect of over 55% in size
* marks the source's active call; other numbers are inactive results; ? = inconclusive; . = not tested or not shown; [ ] = remark or other dose. Unless noted, the call rests on the fitted dose curve; in most records, active means well fitted curve in the direction sought with a large enough effect; inconclusive means small, poorly fitted or top-dose-only effect, or another doubt; inactive means no such curve, though single readings can be large; an effect the other way counts as inactive or inconclusive. Potency means the concentration at half of the fitted maximal effect.

SMILES | Giardia FBPA inh-1 | AmpC no deterg | AmpC inh detg | SARS PLpro yeast | NS1 inh | Giardia growth | Mammalian tox | Giardia FBPA inh-2 | Rabbit aldolase | GAPDH counter
CCN1C(=O)c2ccccc2Sc2ccc(NC(=O)c3ccc(C#N)cc3)cc21 | . | . | 10.1% | . | . | . | . | . | . | .
COc1ccccc1-c1cc(NCc2cccc(C)c2)ncn1 | 4.0% | . | . | . | . | . | . | . | . | .
FC(F)(F)c1ccc(-c2nc(=S)[nH][nH]2)cc1 | 10.3% | -26.6% | 1.0% | 1.2% | -0.3% | . | . | . | . | .
CC1=NNC(=O)C1CCC(=O)N/N=C/c1ccco1 (stereo not given) | -0.4% | -13.6% | 3.0% | 1.0% | 13.4% | . | . | . | . | .
CC(C)(C)c1ccccc1OCCCCCn1ccnc1 | 17.7µM* | 0.2%[2.29 µM] | -9.3% | -3.4% | -4.1% | 67.6% | 8.1% | -13.6% | -20.0% | -13.0%
CCOC(=O)n1c(=O)n(Cc2ccc(F)cc2)c2ccccc21 | 3.3% | -3.2% | 8.2% | -8.8% | . | . | . | . | . | .
COc1ccc(C(=O)Oc2ccc[nH]c2=O)cc1 | -2.9% | -7.6% | -0.5% | 1.8% | 2.5% | . | . | . | . | .
Oc1ccccc1CNc1cccc2cccnc12 | 6.29µM* | -20.9% | 11.5% | -1.2% | 8.5% | -27.8% | -8.5% | -20.1% | -8.0% | -1.7%
Cc1ccc(S(=O)(=O)Nc2ncccn2)cc1 | 22.4µM* | -9.0% | -16.4% | 2.5% | 4.4% | -6.7% | 21.1% | 5.4% | 18.0% | 6.4%
COCCNC(=O)CCc1c(C)n(C)c2cc(-c3cc(OC)c(OC)c(OC)c3)nn2c1=O | . | . | -0.5% | . | . | . | . | . | . | .
C=Cn1cc[n+](CC(=O)c2ccc(Cl)c(Cl)c2)c1 | 11.8% | -7.4% | -2.2% | 2.4% | -10.5% | . | . | . | . | .
O=S(=O)(NCc1ccccn1)C(F)(F)F | 2.82µM* | 28.8% | ? | 26.5% | -0.2% | 1.5%[10.4 µM] | 1.0% | 10.5% | 5.8% | 11.1%
Cc1cccc(C(=O)Nc2nnc(-c3cccnc3)o2)c1 | 15.8µM* | -12.4% | 3.4% | 0.4% | . | ? | ? | 3.5% | -0.6% | -0.7%
COc1ccc(N2CCN(C(=O)C3CCN(S(=O)(=O)c4ccccc4)CC3)CC2)cc1 | -1.1% | 96.8% | 4.0% | -1.3% | 1.7% | . | . | . | . | .
CC(=O)NC(=S)Nc1ccc(NC(=O)c2cccs2)cc1 | -3.9% | -8.3% | -14.6% | -15.9% | -5.0% | . | . | . | . | .
COc1ccc(S(=O)(=O)N2CCCCCC2)cc1C(=O)OCC(=O)NC(C)(C)C | 4.9% | 67.7% | -6.0% | 1.2% | . | . | . | . | . | .
c1csc(CNc2ccc3c(c2)OCCO3)c1 | ? | -22.2% | -4.1% | -12.4% | 6.7% | . | . | . | . | .
CC1CCc2nc3ccc(S(=O)(=O)N4CCC(C(=O)NC5CCCC5)CC4)cc3c(C(=O)O)c2C1 (stereo not given) | -27.2% | -7.8% | ? | 4.5% | 13.6% | . | . | . | . | .
O=C(Nc1nnc(-c2ccc(Cl)cc2)o1)c1cccc(N2C(=O)CCC2=O)c1 | 27.5% | -22.9% | ? | 0.3% | -3.6% | . | . | . | . | .
COc1cc(N=c2ssnc2Cl)cc(OC)c1OC | 19.9µM* | -34.0% | ? | -23.9% | -142.3% | -3.7%[10.4 µM] | 4.9% | -27.9% | 31.6µM* | -6.0%
Oc1ccc(CN2CCCCC2)c2cccnc12 | ? | -17.1% | -1.4% | -77.2% | 11.3% | . | . | . | . | .
O=S(=O)(Nc1ncccn1)c1ccccc1 | ? | 0.1% | -3.3% | 6.6% | 21.9% | . | . | . | . | .
N/C(=N\NS(=O)(=O)c1ccccc1C(F)(F)F)c1ccccn1 | 17.7µM* | -3.5% | -4.3% | 0.8% | 2.3% | 5.8%[10.4 µM] | 6.7% | 13.3% | 11.3% | 7.0%
Cc1ccc(C(=O)Nc2ncc([N+](=O)[O-])s2)cc1 | 15.8µM* | -18.0% | ? | -24.0% | -141.8% | ? | 39.8µM* | ? | 25.1µM* | 28.2µM*
Cc1[nH]n(-c2ccccc2)c(=O)c1N=Nc1ccc(C(=O)O)cc1 | -24.9% | -16.5% | 0.7% | 0.8% | 1.8% | . | . | . | . | .
COc1cc(/C=C/C(=O)c2c(O)cc(C)oc2=O)cc(OC)c1O | 15.8µM* | -0.1% | -9.2% | 3.1% | 1.1% | -3.2%[10.4 µM] | -11.7% | ? | ? | ?
CCC(C)NCCOc1ccc(C(C)(C)c2ccccc2)cc1 (stereo not given) | 17.7µM* | 26.7% | 9.2% | 0.1% | 0.3% | ? | -9.1% | 8.9% | 9.8% | -0.4%
O=c1cc(-c2ccc(O)cc2)oc2c(O)c(O)c(O)c(O)c12 | 6.29µM* | -37.2% | 5.1% | -0.1% | 3.2% | -8.3%[38.3 µM] | -9.7% | 20.6µM* | 18.3µM* | ?
CC(=O)Nc1ccc(S(=O)(=O)NNC(=S)NCC2CCCO2)cc1 (stereo not given) | 12.6µM* | -11.4% | -2.7% | -1.2% | -4.8% | 133.4% | 1.9% | 11.3% | 9.0% | 10.7%
Cn1c(C(=O)N2CCN(Cc3ccccc3)CC2)cc2c(=O)n(C)c3ccccc3c21 | ? | 94.1% | -10.7% | 6.6% | -9.5% | . | . | . | . | .
